Source: PubChem BioAssay (Sanford-Burnham Center for Chemical Genomics)
In the library only some 3.2% were active in any assay of this set; here they are far more common.
aDG glyco up – increases alpha dystroglycan glycosylation | actives 0.22% (n = 360,000) | Pro5-aDG cells, alpha-DG glycosylation AlphaScreen (IIH6); 0% Pro5, 100% B10-LARGE cell signal | activation, % at 10 µM;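 active means activation of at least 8% versus controls, or a plate z-score of at least 8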;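 further: Pro5 are CHO cells carrying HIG-tagged alpha-DG that lacks glycosylation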
PfG6PD inh – PfG6PD (Plasmodium falciparum) enzyme inhibition; inhibition, % at 20 µM; AID 504690; PfGluPho enzyme, NADPH resazurin-diaphorase fluorescence; actives 0.78% (n = 350,000);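 active means inhibition reaching at least a set limit at 20 µM in the primary screen, cut at about 59% in these data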
Cardio protect – myocardial damage modulation in H9c2 cells; AID 588492; H9c2 cardiomyocytes, H2O2 injury protection, ATPLite, 2 h; protection from H2O2 cell death, % at 20 µM; actives 0.63% (n = 360,000);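 active means compounds giving at least 50% protection of heart cells from peroxide-induced death in the single-dose screen, raw or plate-pattern-corrected value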
CRFBP-R2 block – blocks CRF-induced signaling of the CRF-BP/CRF-R2 complex; inhibition, % at 11.8 µM; HEK293 CRF-R2/CRF-BP, CRF-induced calcium fluorescence; actives 0.59% (n = 350,000); AID 588475;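 active means inhibition of the ligand-induced calcium signal above about 50% at the single tested concentration, limit read from the data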
CRFR2-BP ag – CRF-BP/CRF-R2 complex agonism; HEK293 CRF-R2/CRF-BP, calcium dye fluorescence (FLIPR); percent of saturating CRF peptide response; activation, % at 13.2 µM; actives 0.46% (n = 350,000); AID 588473;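 active means activation of at least 50%, plus an integration ratio under a set limit after plate pattern correction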
FAS-TE inh – inhibitors of human fatty acid synthase thioesterase domain; inhibition, % at 15 µM; P49327; actives 0.67% (n = 360,000); recombinant FAS-TE, OMFH fluorogenic substrate, fluorescence endpoint;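 active means compounds whose normalised, plate-corrected inhibition of enzyme fluorescence in the single-dose primary screen is 50% or more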
Hits are given with their value; – = inactive; · = not tested or not shown.

SMILES	aDG glyco up	PfG6PD inh	Cardio protect	CRFBP-R2 block	CRFR2-BP ag	FAS-TE inh
COc1ccccc1N(C)S(=O)(=O)c1ccc(C)c(C(=O)N2CCCCCC2)c1	–	–	–	–	–	–
COc1ccc(C(=O)NC(=S)NNC(=O)c2ccccc2C)cc1	–	–	–	–	116.1	–
COc1ccc(OCC(=O)NCCC2=CCCCC2)c([N+](=O)[O-])c1	–	–	–	–	–	–
CC(C)(C)OC(=O)N1CCC(NC(=O)c2nc[nH]c2C(=O)NCC(=O)OCc2ccccc2)CC1	–	–	72.2	–	–	–
Cc1ccc(C(=O)Nc2cc(S(=O)(=O)N3CCOCC3)ccc2N2CCCC2)cc1	–	–	–	–	–	–
O=C(NNC(=O)c1ccccc1-n1cccc1)c1cncc(Br)c1	–	–	–	–	–	–
C#CCOCCOCCOCCNc1nc(N2CCN(C(=O)CCCCCCCCCCNC(=O)Cn3cc(CCCCCN)nn3)CC2)nc(N2CCN(C(=O)CCCCCCCCCCNC(=O)[C@H]([C@@H](C)CC)n3cc(CCCCCN)nn3)CC2)n1	–	65.6	–	–	89.2	–
Cc1ccc2[nH]c(C)c(/C=C/c3cc[n+](C)cc3)c2c1	–	–	–	–	–	–
CCn1c(=O)n(CC)c2cc(N3CCCC3)c(NC(=O)c3cc(Cl)ccc3OC)cc21	–	–	–	–	–	–
Cc1ccc(-c2cc(-c3ccccc3Cl)c(C#N)c(N)n2)o1	–	–	–	–	–	–
CCCN1Cc2cccc(C(=O)NCc3cccs3)c2C1=O	–	–	–	57.6	–	–
C#CCOCCOCCOCCNc1nc(N2CCN(C(=O)CCCCCCCCCCNC(=O)Cn3cc(C[C@@H](C)O)nn3)CC2)nc(N2CCN(C(=O)CCCCCCCCCCNC(=O)Cn3cc(C[C@@H](C)O)nn3)CC2)n1	–	–	79.9	–	–	–
CC[n+]1c(/C=C/N(C)c2ccccc2)n(-c2ccccc2)c2ccc(-c3nc4ccccc4s3)cc21	–	75	–	–	–	–
Cc1ccc(C(=O)C(c2ccccc2)N2Cc3ccccc3C2=N)cc1 (stereo unspecified)	–	64.9	–	–	–	–
S=C(Nc1ccc(N2CCOCC2)cc1)Nc1ccc2nc(-c3ccco3)c(-c3ccco3)nc2c1	–	–	56	–	–	–
CN1CCc2c(sc3c2c(=O)n(-c2ccccc2)c2nnc(SCc4ccc(F)cc4)n32)C1	–	–	–	–	–	–
Cn1c(=O)c2c(nc(NCCCO)n2C/C=C/c2ccccc2)n(C)c1=O	–	–	62.5	–	–	–
Cc1ccccc1NC(=S)Nc1cccc2cnccc12	–	–	–	–	–	–
Cc1ccc(S(=O)(=O)NCC(=O)N(CC(=O)NCc2ccco2)Cc2ccccc2)cc1	–	–	–	–	55.1	–
CCc1nc2ccc(C(=O)NCCc3c[nH]c4ccccc34)cn2c1N(C)Cc1ccc(N(C)C)cc1	–	·	–	·	·	–
CC1CCc2sc(NC(=O)C3CC(Cl)=CCC3C(=O)O)c(C#N)c2C1 (stereo unspecified)	–	–	–	–	–	–
CN(C)CCCOC(=O)C1c2ccccc2Oc2ccccc21	–	–	–	–	–	–
S=c1[nH]nc(-c2cccc(Cl)c2)n1/N=C/c1ccco1	·	–	·	–	–	·
CC(OC(=O)CCc1nc2ccccc2c(=O)[nH]1)C(=O)NCc1ccc2c(c1)OCO2 (stereo unspecified)	–	–	67	–	–	–
CCCc1nnc(NC(=O)CCC(=O)N2CCN(Cc3cc(Cl)ccc3OC)CC2)s1	–	–	–	–	–	–
SMILES	aDG glyco up	PfG6PD inh	Cardio protect	CRFBP-R2 block	CRFR2-BP ag	FAS-TE inh
CN(C(=O)c1cccc(NC(=O)Cc2ccc(NC(=O)C3CCN(S(=O)(=O)c4cccc([N+](=O)[O-])c4)CC3)cc2)c1)C1CCC1	–	–	–	–	–	–
N#CC1=C(N)OC2=C(C(=O)CC(c3ccccc3)C2)C1c1ccc2c(c1)OCO2 (stereo unspecified)	–	–	–	59.5	–	–
CCOC(=O)C1=C(CSc2nc(-c3ccccc3)ccc2C#N)OC(N)=C(C#N)C1c1ccc(OC)cc1 (stereo unspecified)	–	–	–	–	50	–
Cc1cccnc1NC(=O)CCNC(=O)c1ccc(Br)cc1	–	–	–	–	–	–
CC1Cc2ccccc2N1C(=O)Cn1nc(C(=O)O)c2ccccc2c1=O (stereo unspecified)	–	–	53	–	–	–
Cc1cc(C)cc(NC(=O)COC(=O)COc2ccc(N(C)S(=O)(=O)c3cccs3)cc2)c1	–	–	–	–	–	–
COc1ccc(/C=C/C(=O)NC(=S)NNC(=O)c2c(-c3ccccc3)noc2C)cc1	–	–	–	–	–	–
C=CCNC(=S)NNC(=O)c1cccn(Cc2ccc(Cl)cc2Cl)c1=O	–	–	–	–	–	–
Cc1ncccc1C(=O)N1CCCC(CNC(=O)C2(c3ccc(Cl)cc3)CC2)C1 (stereo unspecified)	–	–	–	–	–	–
O=C1CC(c2ccccc2)SC(N(c2ccccc2)c2ccccc2)=N1 (stereo unspecified)	–	–	–	55.8	–	–
O=C1NN(c2ccc(F)cc2)C(=O)/C1=C/c1cccs1	–	–	–	–	–	–
Cn1c(=O)n(CCO)c(=O)c2c1nc(Br)n2Cc1ccccc1	–	–	–	–	–	–
CCCC(=O)N1CCc2cc(-c3nc(N)sc3C)ccc21	–	–	–	51	–	–
c1ccc(-c2nc(N3CCCCCC3)c3ccccc3n2)nc1	–	–	–	–	–	–
Cc1ccc2c(c1)c(/C=C/c1cc[n+](C)cc1)c(C)n2C	–	–	–	–	52.6	–
CN(C)c1ccc(S(=O)(=O)N2CCCCC2)cc1NC(=O)COc1ccccc1F	–	–	–	–	–	–
CCN1CCCC1CNC(=O)C(=O)NCCc1ccc(OC)c(OC)c1 (stereo unspecified)	–	–	–	–	–	–
N#C/C(=C\c1cccn1-c1ccccc1)C(=O)NC1CCCCC1	–	–	–	127	–	–
O=C(NC1CCCCC1)C1CC(=O)N(CCc2ccc(F)cc2)C1 (stereo unspecified)	–	–	–	–	–	–
Cc1ccc2[nH]c(=O)c(CN(CCCN(C)C)C(=S)NCCc3ccccc3)cc2c1	–	–	–	–	–	–
O=C(NCc1nc2ccccc2[nH]1)c1ccc(Cl)c(S(=O)(=O)N2CCCC2)c1	–	–	–	–	–	–
O=C(NCCN1CCOCC1)c1cccc(NS(=O)(=O)c2ccc(Br)cc2)c1	–	–	–	–	–	–
CCN(C(=O)CN1C(=O)COc2ccc(S(=O)(=O)N3CCCCCC3)cc21)c1cccc(C)c1	–	–	–	–	55.5	–
Cn1nc([N+](=O)[O-])nc1Oc1ccc(C(C)(C)C)cc1	–	–	–	76.3	–	–
Cc1ccccc1Oc1cc(NC(=O)CCCn2nc(C)c([N+](=O)[O-])c2C)cc([N+](=O)[O-])c1	–	–	–	50.8	–	–
CC(=O)Nc1ccc(N2C(=O)c3cccc4c(O)ccc(c34)C2=O)cc1	–	–	–	–	201	–
Cc1cc(C)cc(NS(=O)(=O)c2ccc3[nH]cc(C(=O)N4CCc5ccccc54)c(=O)c3c2)c1	–	–	–	–	61.0	–
O=C1CC(C(=O)N2CCc3ccccc32)CN1c1ccc(F)cc1 (stereo unspecified)	–	–	–	–	–	–
CC(=O)NC(c1ccco1)c1cc(F)c2cccnc2c1O (stereo unspecified)	–	–	50.5	–	–	–
CC1=C(C(=O)N(C(C)C)C(C)C)CC(CC(=O)NC2CCCCC2)C(=O)N1Cc1ccccc1 (stereo unspecified)	–	–	–	59	–	–
